# Results taken from the supplement of paper PMC10849652.
# Of roughly 7,900 targets only a part is listed; those with a hit were picked by preference. About 0.6% of all pairs of compound and target were hits.
# Compound: CN1C2=C(C3=C1C(=O)N(N=C3)CC4=CC(=CC=C4)N)SC(=C2)S(=O)C
# Assay: log2 fold change, soluble protein after heating vs DMSO (PISA); higher = thermal stabilisation; K562 cells, 10 uM, 30 min; active = over 0.2 and 3.5 SD of the protein, either way, in both replicates (recomputed)
# Procedure, shortened: (§1)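 For each measurement, 10 μM compound was applied for 30 min to K562 cells at 2×10^6 cells/mL. Aliquots were heated for 3 min across 48°C-58°C, pooled, and extracted in PBS with 0.5% NP-40 at 4°C; the supernatant after 21,000xg for 90 min was soluble protein. This was quantified by TMTpro 16plex LC-MS/MS with channel sums equalised, and thermal stability was reported relative to control samples from duplicates, on a log2 fold-change scale.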
# Chain of UniProt Q13111 (Q13111 whole entry, looked up): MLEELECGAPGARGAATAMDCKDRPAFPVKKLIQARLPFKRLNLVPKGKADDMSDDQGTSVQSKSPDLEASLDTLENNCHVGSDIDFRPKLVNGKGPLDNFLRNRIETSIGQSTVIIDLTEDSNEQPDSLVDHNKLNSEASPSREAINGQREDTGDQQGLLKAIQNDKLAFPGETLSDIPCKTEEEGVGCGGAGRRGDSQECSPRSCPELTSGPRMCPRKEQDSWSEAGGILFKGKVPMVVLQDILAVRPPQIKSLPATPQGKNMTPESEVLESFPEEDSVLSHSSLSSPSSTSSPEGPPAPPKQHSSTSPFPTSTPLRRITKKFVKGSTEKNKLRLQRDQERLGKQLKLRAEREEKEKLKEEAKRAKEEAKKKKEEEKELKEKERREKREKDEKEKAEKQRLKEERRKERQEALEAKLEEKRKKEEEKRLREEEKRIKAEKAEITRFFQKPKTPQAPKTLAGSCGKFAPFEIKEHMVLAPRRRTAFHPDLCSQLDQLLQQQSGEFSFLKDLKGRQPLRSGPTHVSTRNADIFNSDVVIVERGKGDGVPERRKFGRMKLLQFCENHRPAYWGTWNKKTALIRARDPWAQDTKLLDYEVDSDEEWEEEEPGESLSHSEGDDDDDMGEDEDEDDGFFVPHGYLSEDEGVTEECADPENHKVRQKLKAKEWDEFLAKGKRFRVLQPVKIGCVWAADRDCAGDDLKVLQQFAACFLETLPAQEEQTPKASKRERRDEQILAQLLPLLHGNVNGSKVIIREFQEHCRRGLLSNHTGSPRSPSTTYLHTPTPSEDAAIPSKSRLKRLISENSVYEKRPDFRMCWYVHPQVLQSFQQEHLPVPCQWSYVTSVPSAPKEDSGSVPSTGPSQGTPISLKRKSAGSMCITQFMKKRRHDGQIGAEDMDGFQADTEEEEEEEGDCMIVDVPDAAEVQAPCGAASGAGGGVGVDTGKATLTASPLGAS
# Chain of UniProt P46527 (P46527 whole entry, looked up): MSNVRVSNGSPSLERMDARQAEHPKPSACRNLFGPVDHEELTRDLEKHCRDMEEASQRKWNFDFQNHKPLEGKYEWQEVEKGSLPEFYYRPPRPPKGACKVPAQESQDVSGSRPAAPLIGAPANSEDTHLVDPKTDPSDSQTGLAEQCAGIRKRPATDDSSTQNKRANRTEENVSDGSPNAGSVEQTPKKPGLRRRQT
# Chain of UniProt Q9H9S4 (Q9H9S4 whole entry, looked up): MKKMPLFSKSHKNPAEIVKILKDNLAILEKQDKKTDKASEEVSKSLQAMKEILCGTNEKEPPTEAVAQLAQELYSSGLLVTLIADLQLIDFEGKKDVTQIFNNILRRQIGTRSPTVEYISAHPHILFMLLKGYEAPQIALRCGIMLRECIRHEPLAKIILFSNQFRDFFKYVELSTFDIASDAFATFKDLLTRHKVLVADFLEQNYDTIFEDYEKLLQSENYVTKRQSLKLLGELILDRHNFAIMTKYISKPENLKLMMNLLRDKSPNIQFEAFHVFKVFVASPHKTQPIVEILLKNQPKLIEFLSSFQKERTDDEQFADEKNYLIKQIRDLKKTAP
# Chain of UniProt P48730 (P48730 whole entry, looked up): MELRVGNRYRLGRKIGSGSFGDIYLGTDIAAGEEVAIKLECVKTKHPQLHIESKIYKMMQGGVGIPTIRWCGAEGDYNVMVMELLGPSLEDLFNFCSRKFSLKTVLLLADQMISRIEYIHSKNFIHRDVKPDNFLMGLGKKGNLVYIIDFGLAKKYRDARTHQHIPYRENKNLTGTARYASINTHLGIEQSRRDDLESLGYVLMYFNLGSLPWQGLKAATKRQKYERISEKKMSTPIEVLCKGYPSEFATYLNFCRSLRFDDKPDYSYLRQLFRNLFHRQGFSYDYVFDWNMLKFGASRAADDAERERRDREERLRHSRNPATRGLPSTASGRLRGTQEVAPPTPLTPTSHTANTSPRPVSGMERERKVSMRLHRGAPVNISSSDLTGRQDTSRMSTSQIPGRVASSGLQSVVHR
# Chain of UniProt Q00537 (Q00537 whole entry, looked up): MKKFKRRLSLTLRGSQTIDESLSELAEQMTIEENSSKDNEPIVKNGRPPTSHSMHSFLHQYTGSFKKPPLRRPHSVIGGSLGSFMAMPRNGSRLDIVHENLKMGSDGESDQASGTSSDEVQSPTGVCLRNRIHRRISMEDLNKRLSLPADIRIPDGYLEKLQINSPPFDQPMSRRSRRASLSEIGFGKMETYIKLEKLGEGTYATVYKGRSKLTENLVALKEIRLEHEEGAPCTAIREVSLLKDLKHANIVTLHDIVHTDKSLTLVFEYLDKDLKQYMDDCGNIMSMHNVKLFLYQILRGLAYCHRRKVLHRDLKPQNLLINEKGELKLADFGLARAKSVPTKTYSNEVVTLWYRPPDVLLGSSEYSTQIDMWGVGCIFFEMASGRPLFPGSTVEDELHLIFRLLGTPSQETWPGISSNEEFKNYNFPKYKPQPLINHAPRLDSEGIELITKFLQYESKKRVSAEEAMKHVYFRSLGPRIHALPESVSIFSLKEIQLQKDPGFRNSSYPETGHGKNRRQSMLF
# Chain of UniProt Q9UBY8 (Q9UBY8 whole entry, looked up): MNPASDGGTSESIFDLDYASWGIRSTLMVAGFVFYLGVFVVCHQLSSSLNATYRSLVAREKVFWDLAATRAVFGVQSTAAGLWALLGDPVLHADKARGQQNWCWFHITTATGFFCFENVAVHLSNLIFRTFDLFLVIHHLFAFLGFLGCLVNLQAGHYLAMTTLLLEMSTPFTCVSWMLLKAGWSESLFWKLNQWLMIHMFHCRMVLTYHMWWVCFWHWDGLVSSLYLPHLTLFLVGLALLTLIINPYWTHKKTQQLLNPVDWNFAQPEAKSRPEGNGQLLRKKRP
# Chain of UniProt Q96MX0 (Q96MX0 whole entry, looked up): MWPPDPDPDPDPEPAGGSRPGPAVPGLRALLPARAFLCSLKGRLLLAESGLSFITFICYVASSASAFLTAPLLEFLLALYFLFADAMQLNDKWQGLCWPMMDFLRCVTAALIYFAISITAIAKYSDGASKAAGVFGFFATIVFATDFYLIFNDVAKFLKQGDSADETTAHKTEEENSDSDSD
# Chain of UniProt Q92828 (Q92828 whole entry, looked up): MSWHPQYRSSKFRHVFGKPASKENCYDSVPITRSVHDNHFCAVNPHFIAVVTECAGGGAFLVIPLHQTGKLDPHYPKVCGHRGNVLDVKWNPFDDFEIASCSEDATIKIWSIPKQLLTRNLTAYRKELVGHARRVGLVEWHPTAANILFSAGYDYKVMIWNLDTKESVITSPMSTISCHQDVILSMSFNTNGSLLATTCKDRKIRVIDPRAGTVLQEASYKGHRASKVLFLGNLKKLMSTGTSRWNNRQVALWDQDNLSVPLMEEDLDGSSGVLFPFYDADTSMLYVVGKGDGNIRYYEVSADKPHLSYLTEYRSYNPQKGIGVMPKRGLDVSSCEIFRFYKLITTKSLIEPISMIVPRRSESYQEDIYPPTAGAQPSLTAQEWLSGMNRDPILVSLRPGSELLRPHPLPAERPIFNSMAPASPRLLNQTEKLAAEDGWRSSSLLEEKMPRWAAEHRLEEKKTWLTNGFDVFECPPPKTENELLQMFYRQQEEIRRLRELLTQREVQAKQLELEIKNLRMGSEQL
# Chain of UniProt Q9P0B6 (Q9P0B6 whole entry, looked up): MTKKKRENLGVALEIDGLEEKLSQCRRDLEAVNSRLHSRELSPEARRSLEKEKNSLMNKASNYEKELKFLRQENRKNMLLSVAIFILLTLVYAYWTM
# Chain of UniProt Q14061 (Q14061 whole entry, looked up): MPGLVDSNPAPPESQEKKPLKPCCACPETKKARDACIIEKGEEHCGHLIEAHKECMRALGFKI
# Chain of UniProt Q9BWU1 (Q9BWU1 whole entry, looked up): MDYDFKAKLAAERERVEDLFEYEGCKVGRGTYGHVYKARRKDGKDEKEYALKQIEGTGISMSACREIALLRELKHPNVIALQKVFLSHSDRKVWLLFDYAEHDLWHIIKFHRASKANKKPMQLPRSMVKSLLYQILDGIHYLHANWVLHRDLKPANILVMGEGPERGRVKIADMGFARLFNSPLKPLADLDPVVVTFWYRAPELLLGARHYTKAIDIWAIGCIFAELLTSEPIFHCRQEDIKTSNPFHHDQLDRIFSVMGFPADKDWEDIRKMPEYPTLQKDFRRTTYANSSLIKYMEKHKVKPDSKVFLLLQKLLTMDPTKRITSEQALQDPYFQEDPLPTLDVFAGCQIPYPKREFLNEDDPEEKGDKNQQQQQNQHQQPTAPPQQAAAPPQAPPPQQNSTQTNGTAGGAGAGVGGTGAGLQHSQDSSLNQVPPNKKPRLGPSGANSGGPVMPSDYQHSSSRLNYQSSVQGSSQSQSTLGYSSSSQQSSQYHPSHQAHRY
# Chain of UniProt Q9Y2V0 (Q9Y2V0 whole entry, looked up): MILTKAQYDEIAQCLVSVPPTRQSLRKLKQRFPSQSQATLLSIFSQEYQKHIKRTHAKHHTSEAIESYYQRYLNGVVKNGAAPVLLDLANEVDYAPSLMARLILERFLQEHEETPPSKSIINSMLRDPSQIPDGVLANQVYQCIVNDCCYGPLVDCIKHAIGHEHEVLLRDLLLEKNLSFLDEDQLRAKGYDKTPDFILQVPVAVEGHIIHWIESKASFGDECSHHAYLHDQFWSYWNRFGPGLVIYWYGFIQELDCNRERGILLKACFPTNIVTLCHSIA
# Chain of UniProt Q96G28 (Q96G28 whole entry, looked up): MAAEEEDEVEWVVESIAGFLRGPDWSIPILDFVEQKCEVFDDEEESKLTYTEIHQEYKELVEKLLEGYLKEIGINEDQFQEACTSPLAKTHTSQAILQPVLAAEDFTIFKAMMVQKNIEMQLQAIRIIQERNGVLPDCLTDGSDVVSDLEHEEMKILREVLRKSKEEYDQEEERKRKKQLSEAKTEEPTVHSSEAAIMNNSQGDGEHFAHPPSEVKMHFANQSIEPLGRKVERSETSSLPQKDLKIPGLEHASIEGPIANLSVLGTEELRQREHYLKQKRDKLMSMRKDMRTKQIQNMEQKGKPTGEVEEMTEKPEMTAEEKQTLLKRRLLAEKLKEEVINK
# Chain of UniProt P24311 (P24311 whole entry, looked up): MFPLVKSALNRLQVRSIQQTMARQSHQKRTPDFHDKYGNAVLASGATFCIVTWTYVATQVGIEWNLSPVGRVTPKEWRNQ
row,Target,log2 fold change
1,CHAF1A (UniProt Q13111),0.158 (inactive)
2,CRYM-AS1 (UniProt A6NIL9),0.04 (inactive)
3,CORO2A (UniProt Q92828),-0.022 (inactive)
4,CSNK1D (UniProt P48730),0.15 (inactive)
5,CMTM3 (UniProt Q96MX0),0.048 (inactive)
6,CDK17 isoform 2 (UniProt Q00537),0.022 (inactive)
7,CDKN1B (UniProt P46527),0.06 (inactive)
8,CAB39L (UniProt Q9H9S4),-0.047 (inactive)
9,CLN8 (UniProt Q9UBY8),0.135 (inactive)

# Compound: CN1CCC(CNc2ccc3ncc(-c4cccc(OC(F)(F)F)c4)n3n2)CC1
# Assay: as above
# Procedure, shortened: as §1
row,Target,log2 fold change
1,CFAP36 isoform 2 (UniProt Q96G28),-0.049 (inactive)
2,CHPT1 (UniProt Q8WUD6),-0.79 (active)
3,CENPE (UniProt Q02224),0.192 (inactive)
4,CASP10 isoform 4 (UniProt Q92851),-0.331 (inactive)
5,COPS3 isoform 2 (UniProt Q9UNS2),-0.124 (inactive)
6,COX7B (UniProt P24311),0.323 (active)
7,CCM2 isoform 2 (UniProt Q9BSQ5),-0.233 (inactive)
8,CCNT2 (UniProt O60583),-0.101 (inactive)
9,CRTC1 isoform 2 (UniProt Q6UUV9),0.101 (inactive)
10,CDK5 (UniProt Q00535),0.025 (inactive)
11,C15orf41 (UniProt Q9Y2V0),0.001 (inactive)
12,CCDC167 (UniProt Q9P0B6),0.033 (inactive)
13,C9orf72 (UniProt Q96LT7),0.209 (inactive)
14,C19orf54 (UniProt Q5BKX5),-0.141 (inactive)
15,CDK19 (UniProt Q9BWU1),0.456 (inactive)
16,CASP9 (UniProt P55211),-0.188 (inactive)

row,Target,log2 fold change
1,CCNC (UniProt P24863),0.4 (active)
2,CCNDBP1 (UniProt O95273),-0.048 (inactive)
3,CIR1 (UniProt Q86X95),-0.458 (inactive)
4,CDK8 (UniProt P49336),0.356 (inactive)
5,COX17 (UniProt Q14061),0.055 (inactive)
6,CHAF1A (UniProt Q13111),0.051 (inactive)
7,CRYM-AS1 (UniProt A6NIL9),-0.714 (active)
8,CORO2A (UniProt Q92828),-0.096 (inactive)
9,CSNK1D (UniProt P48730),0.315 (inactive)
10,CDCA2 (UniProt Q69YH5),0.205 (inactive)
11,CMTM3 (UniProt Q96MX0),-0.122 (inactive)
12,CDK17 isoform 2 (UniProt Q00537),0.051 (inactive)
13,CDKN1B (UniProt P46527),0.073 (inactive)
14,CAB39L (UniProt Q9H9S4),0.072 (inactive)
15,CHST10 (UniProt O43529),-0.108 (inactive)
16,CLN8 (UniProt Q9UBY8),0.191 (inactive)
